Experimental findings from PubChem BioAssay (Tox21) are described below.

Structures are written as SMILES. Unmarked numbers belong to inactive results. Results filed as inconclusive are left out. Activity calls are given as the source filed them. Unless noted, the call rests on the fitted dose curve; in most records, active means well fitted curve in the direction sought with a large enough effect in the repeat runs; inconclusive means weak or mixed curves; inactive means no such curve, though single readings can be large; an effect the other way counts as inactive or inconclusive.

Test [1] is described as follows: A CellTox Green Cytotoxicity Assay to monitor cytotoxicity in HEK293 cells - 32 hour (AID 1224881). Further: nearly all actives have a fitted effect of over 40% in size. The gist of the method:
(§1)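 Seeding of HEK293 cells together with cytotoxicity dye preceded a 5 h incubation at 37 C/5% CO2. Test compounds in DMSO were then added and fluorescence monitored across 40 h.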

Test [2] in a line: A CellTox Green Cytotoxicity Assay to monitor cytotoxicity in HepG2 cells - 0 hour (AID 1224882). Further: nearly all actives have a fitted effect of over 35% in size. The gist of the method:
(§2)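 Nonlytic assay: viable cells exclude the dye, so fluorescence scales with cell death. HepG2 at 600 cells/well, compounds added after 5 h, signal read across 40 h.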

Test [3] is described as follows: A CellTox Green Cytotoxicity Assay to monitor cytotoxicity in HEK293 cells - 8 hour (AID 1224884). Further: nearly all actives have a fitted effect of over 35% in size. The gist of the method:
as §1

A short description of test [4]: qHTS RealTime-Glo MT Cell Viability Assay in HepG2 cells - 16 hour (AID 1224885). Further: nearly all actives have a fitted effect of over 50% in size. The gist of the method:
(§3)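 Cell number in HepG2 cultures estimated from NanoLuc luminescence generated by metabolic reduction of a prosubstrate by living cells. The homogeneous, nonlytic format allowed repeated reads at 0, 8, 16, 24, 32 and 40 h of compound exposure.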
On the technique in general: Quantitative high-throughput screening tests each substance at several concentrations.

A short description of test [5]: qHTS RealTime-Glo MT Cell Viability Assay in HEK293 cells - 24 hour (AID 1224886). Further: nearly all actives have a fitted effect of over 50% in size. Further: potency means the concentration at half of the fitted maximal effect. The gist of the method: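 Homogeneous bioluminescent viability format in HEK293 cells (600 cells/well). Following 5 h at 37 C/5% CO2, 23 nL compound was pintooled; the signal was measured repeatedly during 40 h incubation.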
A short description of test [6]: qHTS RealTime-Glo MT Cell Viability Assay in HEK293 cells - 8 hour (AID 1224887). Further: nearly all actives have a fitted effect of over 50% in size. Further: potency means the concentration at half of the fitted maximal effect. The gist of the method:
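Tox21 screen in HEK293 using RealTime-Glo MT chemistry, with cells and reagent co-dispensed. Luminescence proportional to viable cell number was captured at intervals during 40 h compound exposure at 37 C.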

The nature of test [7]: A CellTox Green Cytotoxicity Assay to monitor cytotoxicity in HEK293 cells - 16 hour (AID 1224888). Further: nearly all actives have a fitted effect of over 35% in size. The gist of the method: as §1
A short description of test [8]: qHTS RealTime-Glo MT Cell Viability Assay in HepG2 cells - 0 hour (AID 1224889). Further: nearly all actives have a fitted effect of over 50% in size. The gist of the method: as §3
A short description of test [9]: A CellTox Green Cytotoxicity Assay to monitor cytotoxicity in HepG2 cells - 8 hour (AID 1224890). Further: nearly all actives have a fitted effect of over 45% in size. The gist of the method: as §2
Test [10] in a line: qHTS assay to identify small molecule antagonists of the estrogen receptor alpha (ER-alpha) signaling pathway using the BG1 cell line in the presence of 0.1 nM 17-beta-estradiol - cell viability counter screen (AID 1259241). Further: nearly all actives have a fitted effect of over 40% in size. The gist of the method:
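VM7Luc4E2, 4,000 cells/well, phenol red-free medium + 10% charcoal-stripped FBS; 24 hr plating; cpd + 0.1 nM E2 final, 22 hr 37C/5% CO2; CellTiter-Fluor 30 min, fluorescence.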

Test [11] is described as follows: qHTS assay to identify small molecule antagonists of the androgen receptor (AR) signaling pathway using the MDA cell line in the presence of 0.5 nM R1881 - cell viability counter screen (AID 1259242). Further: nearly all actives have a fitted effect of over 45% in size. The gist of the method: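 R1881 at 0.5 nM final stimulated MDA-kb2 cells during 16 hr compound treatment at 37C. Cytotoxicity read: CellTiter-Fluor fluorescence after 30 min.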

Test [12] is described as follows: qHTS assay to identify small molecule HDAC inhibitors (AID 1259364).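 Further: wild-type HCT-116 cells with endogenous class I/II HDAC activity; top concentration of the series differs between compounds; nearly all actives have a fitted effect of over 45% in size.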 The gist of the method: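 Relative class I and II HDAC activity is taken from the luminogenic signal in HCT-116 cells, with compound exposure 2 hr and reagent development 30 min at room temperature.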
Test [13] can be described thus: qHTS assay to identify small molecule HDAC inhibitors - cell viability counter screen (AID 1259365). The gist of the method:
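Luminescence from CellTiter-Glo, developed 30min at room temperature, reports viability of wild-type HCT-116 cells treated 2hr with compounds at 37 C and 5% CO2 after overnight plating.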

Test [14] can be described thus: qHTS assay to identify small molecule antagonists of the sonic hedgehog signaling (Shh) pathway - cell viability counter screen (AID 1259367). Further: nearly all actives have a fitted effect of over 55% in size. The gist of the method: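 After a 4 hr settling period, 3T3 Gli1-Luc cells were treated with DMSO-dissolved chemicals and conditioned medium, kept 24 hr at 37C in 5% CO2, and assayed for viability by CellTiter-Fluor fluorescence following 1 hr reagent incubation.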

A short description of test [15]: qHTS assay to identify small molecule agonists of the sonic hedgehog signaling (Shh) pathway (AID 1259368; calls by dose curve;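 further: NIH/3T3-derived 3T3Gli1-Luc cells carrying a stable Gli1-driven firefly luciferase reporter; series mostly up to about 92 µM; nearly all actives have a fitted effect of over 15% in size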). The gist of the method:
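Mouse fibroblast (NIH/3T3) reporter cells with stably integrated Gli1-Luc were treated 24 hr with compound; firefly luciferase luminescence served as the read-out.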

Test [16] can be described thus: qHTS assay to identify small molecule agonists of the sonic hedgehog signaling (Shh) pathway - cell viability counter screen (AID 1259366). Further: nearly all actives have a fitted effect of over 50% in size. The gist of the method:
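Cytotoxicity counter screen run in the same wells as the Shh reporter assay. NIH/3T3 cells carrying a Gli1 response element–driven luciferase were treated with DMSO-dissolved compounds for 24hr, and live-cell protease activity was measured with CellTiter-Fluor.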

The target in test [17] is Estrogen receptor (Homo sapiens) (UniProt P03372). The test can be described thus: qHTS assay to identify small molecule antagonists of the estrogen receptor alpha (ER-alpha) signaling pathway using the BG1 cell line in the presence of 0.1 nM 17-beta-estradiol (AID 1259244). Further: nearly all actives have a fitted effect of over 50% in size. The gist of the method:
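VM7Luc4E2; 4xERE-luciferase; 0.1 nM E2 final; 22 h co-incubation, 37C; ONE-Glo luminescence after 30 min at room temperature.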

The nature of test [18]: qHTS assay to identify small molecule phospholipidosis (PLD) inducers (AID 1259344; active means well fitted curve in the direction sought with a large enough effect; an effect the other way counts as inactive or inconclusive). The gist of the method:
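HepG2 cells grown on collagen I take up LipidTOX Red while exposed to compound for 24 h; after fixation they are imaged at 20x and pit metrics are extracted.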

A short description of test [19]: A CellTox Green Cytotoxicity Assay to monitor cytotoxicity in HepG2 cells - 32 hour (AID 1224883). Further: nearly all actives have a fitted effect of over 50% in size. The gist of the method:
as §2

Estrogen receptor (Homo sapiens), sequence (P03372 whole entry, looked up): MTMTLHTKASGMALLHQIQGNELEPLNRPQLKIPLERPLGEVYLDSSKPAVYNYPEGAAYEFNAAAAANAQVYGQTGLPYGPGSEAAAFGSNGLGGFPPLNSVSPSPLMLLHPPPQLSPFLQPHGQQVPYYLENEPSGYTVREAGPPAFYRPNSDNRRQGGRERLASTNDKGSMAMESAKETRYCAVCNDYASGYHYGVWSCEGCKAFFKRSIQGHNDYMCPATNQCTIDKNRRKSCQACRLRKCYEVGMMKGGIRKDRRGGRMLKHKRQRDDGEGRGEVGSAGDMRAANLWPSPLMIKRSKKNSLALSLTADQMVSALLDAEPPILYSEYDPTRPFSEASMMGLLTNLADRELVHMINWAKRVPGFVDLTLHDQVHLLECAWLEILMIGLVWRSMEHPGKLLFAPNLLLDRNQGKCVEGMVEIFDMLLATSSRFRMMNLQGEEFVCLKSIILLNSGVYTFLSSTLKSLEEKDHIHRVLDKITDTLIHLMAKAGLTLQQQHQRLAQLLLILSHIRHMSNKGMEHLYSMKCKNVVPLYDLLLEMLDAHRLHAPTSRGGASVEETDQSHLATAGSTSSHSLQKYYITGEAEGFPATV

`CCCNCC(O)COc1ccccc1C(=O)CCc1ccccc1` (stereo not given): the Potency result in [1], in [2], in test [3], in test [4], in test [7] and in [8] was “inactive” in each case. The Potency entry in test [9], in [10], in [11], in test [12], in test [13] and in test [14] was “inactive” in each case. The Potency in test [5] and in [6] was 2130 nM (active) throughout. Further, the molecule was classed as inactive in test [15].

For the molecule `CCCCC(CC)COC(=O)COc1ccc(Cl)cc1Cl` (stereo not given), the Potency result in [1], in [2], in test [3], in test [4], in test [5] and in test [6] was “inactive” each time. For the same molecule, the Potency entry in test [7], in test [8], in test [9], in test [10], in test [11] and in test [12] was “inactive” throughout. Besides, the Potency result in test [13], in test [16] and in test [14] was “inactive” each time. Besides, the outcome in [15] was inactive.

With `N=c1ccn2c(n1)O[C@H]1[C@H](O)[C@@H](CO)O[C@H]12`, the Potency entry in test [1], in test [2], in test [3], in [4], in test [5] and in [6] was “inactive” throughout. In addition, the Potency result in test [7], in test [8], in test [9], in test [10], in test [11] and in test [17] was “inactive” throughout. Further, the Potency result in test [18], in test [12], in test [13], in [16] and in test [14] was “inactive” throughout. The outcome in test [15] was inactive.

Turning to `O=C(O)C1(C(=O)O)CCC1.[NH2-].[NH2-].[Pt+2]`, the Potency result in test [1], in [2], in [3], in [4], in test [5] and in [6] was “inactive” throughout. Moreover, the Potency entry in test [7], in test [8], in test [9], in test [10], in [11] and in test [17] was “inactive” each time. The Potency entry in test [12], in test [13], in [16] and in test [14] was “inactive” each time. Further, in test [15], the outcome was inactive.

`COc1cccc(N(C)C(=S)Oc2ccc3c(c2)CCCC3)n1`: the Potency result in test [1], in [19], in [3], in test [4], in [5] and in test [6] was “inactive” in each case. Further, the Potency entry in test [7], in test [8], in [9], in test [10], in test [11] and in [17] was “inactive” each time. Also, the Potency entry in test [18], in test [12], in test [13], in [16] and in test [14] was “inactive” in each case. The molecule was classed as inactive in [15].

Turning to `COC(C)OC`, the Potency entry in test [1], in test [19], in test [3], in test [4], in [5] and in test [6] was “inactive” each time. Besides, the Potency result in [7], in test [8], in test [10], in [11], in test [17] and in [12] was “inactive” throughout. Moreover, the Potency result in test [16] and in test [14] was “inactive” in each case. For the same molecule, in [15], the molecule was classed as inactive.

As to `c1cc(CCCc2ccncc2)ccn1`, the Potency entry in test [1], in [19], in test [3], in test [4], in test [5] and in test [6] was “inactive” in each case. Besides, the Potency entry in test [7], in test [8], in test [10], in test [11], in [17] and in [12] was “inactive” in each case. Moreover, the Potency entry in test [13], in test [16] and in test [14] was “inactive” throughout. Besides, the result in test [15] was inactive.
